Source: PubChem
The list is not random: actives were taken first. Their share in the collection is about 11%.
Pf growth 96h: P. falciparum growth inhibition at 96 hour, primary screen for plastid delayed-death inhibitors | Potency, µM (titrated, usually from 28.7 µM), inactives show at the top dose activity change, negative = inhibition, actives largely listed as inhibitors | P. falciparum luciferase reporter growth, 96 h | actives 6.9% (n = 320,000)
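Parasite growth measured via integrated firefly luciferase reporter in P. falciparum. Infected erythrocytes at 2% hematocrit, 0.05% parasitemia final were treated 96 hours at 37 C under 5% CO2, and luminescence was read.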
Pf growth 48h: inhibits P. falciparum growth in the first generation, 48 h | actives 5.9% (n = 310,000) | Potency, µM (top dose mostly 28.7 µM), inactives show at the top dose activity change, negative = inhibition, actives largely listed as inhibitors | AID 504832 | P. falciparum luciferase growth in erythrocytes, 48 h
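First compound was added to culture medium, then infected red cells at 0.1% parasitemia and 2% hematocrit (final). After incubation at 37 C under 5% CO2, luciferase detection reagent was dispensed and light output recorded.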
AMA1-RON2 inh: disrupts binding of P. falciparum AMA1 to RON2; actives 0.2% (n = 360,000); Potency, µM (series often up to 58.2 µM), without a hit: at the highest dose activity change, negative = inhibition, most hits filed as inhibitors; AlphaScreen AMA1-biotinylated RON2 peptide binding;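 further: 0% = vehicle wells and -100% = peptide control; nearly all actives have a fitted effect of over 45% in size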
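AMA1 (3D7) with his tag at 25 nM final met compounds first, then biotinylated RON2 peptide at 25 nM; detection used donor plus acceptor beads, 10 µg/mL apiece, read by AlphaScreen after 30 min at room temperature.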
HCV inh: blocks hepatitis C virus. actives 3.4% (n = 340,000). Huh7.5.1 HCVcc-Cre infection, luciferase reporter, 44 h. AID 651820. Potency, µM (highest dose often 41.8 µM), for the others: top-dose activity change, negative = inhibition, hits mostly inhibitors
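After 44 h co-culture of compound, cells and HCVcc-Cre (~0.5 moi), substrate is added for 15 min at room temperature and luciferase measured over 15 sec. Cells were seeded at 1,000/well and pre-cultured 4 h.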
AmpC inh no detg: inhibitors of E. coli AmpC beta-lactamase without detergent | P00811 | AmpC nitrocefin hydrolysis, absorbance 480 nm, 0.0001% Triton | Potency, µM (highest dose often 57.1 µM), for the others: at the highest dose activity change, negative = inhibition, hits mostly inhibitors | actives 0.52% (n = 330,000);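 further: plate controls were no compound for no effect and no enzyme for full effect; nearly all actives have a fitted effect of over 20% in size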
Target sequence (P00811 whole entry, looked up): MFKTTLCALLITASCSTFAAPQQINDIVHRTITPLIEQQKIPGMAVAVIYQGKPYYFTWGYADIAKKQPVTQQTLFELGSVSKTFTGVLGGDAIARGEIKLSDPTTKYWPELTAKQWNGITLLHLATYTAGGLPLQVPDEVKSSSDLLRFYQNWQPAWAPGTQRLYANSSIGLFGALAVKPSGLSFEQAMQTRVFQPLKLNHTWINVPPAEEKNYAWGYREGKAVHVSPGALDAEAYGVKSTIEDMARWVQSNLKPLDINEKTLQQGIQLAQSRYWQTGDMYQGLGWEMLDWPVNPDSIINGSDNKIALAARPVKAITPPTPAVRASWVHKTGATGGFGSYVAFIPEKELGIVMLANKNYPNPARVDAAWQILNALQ
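20 mM phosphate pH 7.0 + 0.01% (detergent screen) or 0.0001% Triton X-100; 5.3 nM AmpC reagent; cpd preinc 15 min RT; nitrocefin (800 uM stock) to start; A480 q20 s × 4 min; Activity was normalised to no-enzyme and no-compound control wells.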
AmpC inh detg: blocks E. coli AmpC beta-lactamase in detergent assay; P00811; AmpC hydrolysis of nitrocefin, absorbance 480 nm, 0.01% Triton; Potency, µM (titrated, usually from 114 µM), for inactives: at the highest dose activity change, negative = inhibition, actives largely listed as inhibitors; actives 0.041% (n = 370,000);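 further: 0% = no-compound wells and -100% = no-enzyme wells; nearly all actives have a fitted effect of over 25% in size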
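20 mM phosphate pH 7.0 + 0.01% (detergent screen) or 0.0001% Triton X-100; 5.3 nM AmpC reagent; cpd preinc 15 min RT; nitrocefin (800 uM stock) to start; A480 q20 s × 4 min; Activity was normalised to no-enzyme and no-compound control wells.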
An asterisk follows results filed as active; i = inactive; ? = inconclusive; / = no result shown; [ ] = another dose, or the depositor's remark. The call rests on the fitted dose curve; in most records, active means well fitted curve in the direction sought with a large enough effect; inconclusive means small, poorly fitted or top-dose-only effect, or another doubt; inactive means no such curve, though single readings can be large; an effect the other way counts as inactive or inconclusive. Unless noted, on the % scale 0 is the no-effect control and ±100 the full control effect; potency means the concentration at half of the fitted maximal effect.

SMILES	Pf growth 96h	Pf growth 48h	AMA1-RON2 inh	HCV inh	AmpC inh no detg	AmpC inh detg
CCCCCN(C(=O)CCC(=O)OCc1cc(C)ccc1C)c1c(N)n(CCCC)c(=O)[nH]c1=O	?	11.2%	-8.2%	?	31.9%	-1.1%
C/C(=N\Nc1cc(C)nc(-c2ccccc2)n1)c1cccc([N+](=O)[O-])c1	0.415µM*	11.7µM*	-17.4%	?	-13.6%	10.5%
CCC(=O)N1CCc2cc(S(=O)(=O)NC(C(=O)Nc3cc(OC)cc(OC)c3)C(C)C)ccc21 (configuration not stated)	/	/	/	/	/	-1.7%
CCN1C(=O)[C@H]2[C@@H](c3ccc(-c4ccccc4)cc3)N[C@@](C)(C(=O)OC)[C@H]2C1=O	?	9.28µM*	-4.7%	16.7%	180.4%	-1.3%
CN1c2ccc([N+](=O)[O-])cc2N(C)C1(C)c1ccccc1 (configuration not stated)	i	11.7µM*	12.6µM*	?	-39.1%	0.8%
Cc1cc(=O)c(C(=O)Nc2cccc(C(=O)NC3CC3)c2)nn1-c1ccccc1Cl	7.38µM*	?	0.0%	?	1.0%	-4.3%
O=C(Cn1cc(S(=O)(=O)Cc2ccc(F)cc2)c2ccccc21)NCc1ccccc1Cl	/	/	/	/	/	14.2%
Cc1ccc(S(=O)(=O)N[C@H](C(=O)OCC(=O)N2N=C(c3ccc(Cl)cc3)CC2c2ccco2)C(C)C)cc1 (some centres not stated)	?	10.4µM*	-5.6%	12.6µM*	0.2%	-9.1%
CCc1cccc(NC(=O)Cn2nc(-c3cc(C)ccc3C)ccc2=O)c1	/	/	/	/	/	-6.1%
Cn1c(SCC(=O)c2ccccc2)nnc1-c1cnccn1	8.28µM*	105.7%	-0.1%	4.8%	-17.2%	-10.8%
Cc1ccn2c(NC3CCCC3)c(-c3ccccn3)nc2c1	?	-23.8%	-5.8%	?	6.1%	7.8%
COc1ccc(C2CCCN2C(=S)Nc2ccc(C)cc2C)cc1OC (configuration not stated)	39.3%	-24.5%	-17.6%	-23.8%	15.8%	-6.9%
CCC(C)(C)NC(=O)Cn1c(=O)ccc2cc(S(=O)(=O)N3CCC(C)CC3)ccc21	/	/	/	/	/	2.5%
CCCCc1nc2ccccc2c(N)c1CCC (tested in a mixture with another compound)	?	9.28µM*	3.8%	-54.8%	0.9%	4.1%
CCc1ccc(-c2nc(CN3CCC(C(=O)NCc4ccc(F)cc4)CC3)c(C)o2)cc1	?	13.1µM*	4.4%	17.8µM*	74.7%	-8.3%
Cc1ccc(-n2ncc3c(=O)n(CC(=O)NC4CCCCC4)cnc32)cc1	4.65µM*	1.7%	-6.1%	7.8%	-16.3%	?
CC(C)n1nnc(-c2ccc(OCc3ccccc3F)cc2)n1	8.28µM*	29.1%	45.3%	10.8%	-15.5%	?
Cc1ccc(Sc2c(C)nn(C(=O)COc3ccccc3)c2C)cc1	/	/	/	/	/	2.6%
O=C(c1ccc(-c2ccccc2)c(F)c1)C1CCCN(CCO)C1 (configuration not stated)	12.0%	?	1.5%	11.2µM*	41.3%	3.4%
O=C(CSCc1cnn(-c2ccccc2)c1-n1cccc1)NCc1cccc(Cl)c1	/	/	/	/	/	15.5%
O=C(Nc1cc(Cl)ccc1Cl)c1cc(S(=O)(=O)NCCc2ccccc2)ccc1F	/	/	/	/	/	10.3%
Cn1ncc2c(Nc3cccc(C#N)c3)ncnc21	/	/	/	/	/	3.6%
CCc1c(C)nc2cc(-c3cc(OC)cc(OC)c3)nn2c1N1CCN(CCN2CCOCC2)CC1	37.1%	1.31µM*	-4.5%	?	46.2%	-2.2%
COc1ccc(C(C(=O)NC2CCCC2)N(C(=O)c2snc(-c3ccc(F)cc3)c2N)c2ccc(F)cc2)cc1 (configuration not stated)	-3.5%	?	0.7%	?	-16.9%	-6.0%
Cc1ccccc1CNC(=O)C1CCCCN1S(=O)(=O)c1ccc(F)cc1 (configuration not stated)	/	/	/	/	/	0.5%
SMILES	Pf growth 96h	Pf growth 48h	AMA1-RON2 inh	HCV inh	AmpC inh no detg	AmpC inh detg
CC(=O)Nc1cccc(NC(=O)CSc2ccc(-c3sc(-c4ccccc4)nc3C)nn2)c1	/	/	/	/	/	11.2%
COc1ccc(CC(=O)NCc2ccc3c(c2)CCN3C(=O)c2ccc(C)cc2)cc1OC	/	/	/	/	/	-0.4%
Cc1cc(/C=C/C(=O)O)c(C)n1-c1ccc(Cl)cc1	-34.4%[1.15 µM]	-26.1%[1.15 µM]	-1.1%	11.1%	-26.7%	7.0%
Cc1ccc(NC(=O)CSc2nc3nccnc3c(=O)n2CCc2c[nH]c3ccccc23)cc1C	/	/	/	/	/	12.3%
C/C=C(/C)C(=O)O[C@@H]1c2c(ccc3ccc(=O)oc23)O[C@@H]1C(C)(C)OC(C)=O	5.86µM*	-33.9%	3.7%	4.4%[8.37 µM]	-4.4%	-12.7%
COc1cc2c(=O)n(Cc3ccccc3)c(=O)n(CC(=O)Nc3cc(C(F)(F)F)ccc3Cl)c2cc1OC	/	/	/	/	/	6.0%
O=C(CSc1nc2c([nH]c3ccccc32)c(=O)n1-c1ccc(F)cc1)NC1CCCCC1	/	/	/	/	/	2.0%
CCCN1CCCc2cc(CN)ccc21	42.7%	1.65µM*	?	?	11.4%	?
Cc1csc(NC(=O)c2ccc(OCC3CCCO3)cc2)n1 (configuration not stated)	108.4%	i	1.7%	11.2µM*	-12.6%	5.1%
CCOc1ccc(C(=O)Nc2cccc(-c3nc4cc(Cl)cc(Cl)c4o3)c2)cc1	/	/	/	/	/	13.1%
CCn1c2ccccc2c2cc(/C(C)=N/O)ccc21	41.8%	-0.6%	12.1%	10µM*	-11.5%	-0.1%
COc1ccc(NC(=O)c2cccc(N3CCCS3(=O)=O)c2)cc1	/	/	/	/	/	-1.3%
Clc1ccccc1-c1nnc2sc(-c3ccc4c(c3)OCO4)nn12	-19.2%	11.7µM*	47.7%	-22.9%	-27.2%	3.8%
CCC(c1nnnn1C(C)(C)C)N1CCN(c2cc(Cl)ccc2C)CC1 (configuration not stated)	0.147µM*	?	-6.4%	-17.6%	-7.9%	-7.6%
CCC(C)(C)n1nnnc1C(c1cccnc1)N1CCN(c2cccc(C(F)(F)F)c2)CC1 (configuration not stated)	-0.1%	9.28µM*	-5.5%	-0.3%	166.0%	-1.8%
